Shown are actives, neighbours in structure and some others; about 3.9% of the full set was active somewhere.
WT yeast gro inh – growth inhibition of WT yeast, mitochondrial fusion screen; mitochondrial fusion phenotypic screen, WT strain; inhibition, % at 10 µM; 190,000 tested, 2.1% active; AID 1362; in the data active = inhibition above about 58%; tested in S. cerevisiae
Rtt109 HAT inh – blocks Candida albicans Rtt109/Vps75 acetyltransferase activity; Q5AAJ8; purified Rtt109/Vps75, ThioGlo CoA-SH fluorescence, 4 h; inhibition, % at 34.9 µM; 330,000 tested, 0.16% active; AID 540336;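 active = inhibition of at least 50% in every replicate; inconclusive = best replicate reaches 50% inhibition but some replicates fall short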
Target sequence (Q5AAJ8 whole entry, looked up): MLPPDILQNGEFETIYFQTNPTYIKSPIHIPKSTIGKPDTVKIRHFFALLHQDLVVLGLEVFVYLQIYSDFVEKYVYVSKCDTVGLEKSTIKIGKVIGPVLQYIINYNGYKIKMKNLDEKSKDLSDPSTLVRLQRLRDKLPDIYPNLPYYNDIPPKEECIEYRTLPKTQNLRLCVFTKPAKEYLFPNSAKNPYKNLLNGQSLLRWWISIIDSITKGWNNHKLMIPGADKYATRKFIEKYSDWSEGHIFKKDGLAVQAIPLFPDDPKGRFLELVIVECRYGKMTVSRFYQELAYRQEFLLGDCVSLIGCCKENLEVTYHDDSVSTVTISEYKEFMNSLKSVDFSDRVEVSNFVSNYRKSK
Platelet DG rel – platelet dense granule release activity; 300,000 tested, 0.22% active; AID 1663; inhibition, %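 (compounds screened at 7.5 µM in platelet-rich plasma)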; human platelet-rich plasma, SFLLRN dense granule ATP release, luminescence;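 active = mean replicate score, as percent of positive control, at or above 50; inconclusive = mean below 50 but at least one replicate at or above 50; inactive = mean and every replicate below 50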
SKKanGAS inh – inhibitors of SKKanGAS S. pyogenes growth in kanamycin (SK-promoter or general growth effect); BacTiter-Glo, 6 h; inhibition, % at 7.5 µM; 300,000 tested, 1.3% active; AID 1662;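 active = mean replicate score, as percent of positive control median, at least 50; inconclusive = mean below 50 but one replicate at or above 50; inactive = mean and every replicate below 50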;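 also: strain carries kanamycin resistance gene driven by streptokinase promoter and grows in 40 µg/ml kanamycin; loss of luminescence reflects streptokinase promoter inhibition or plain growth inhibition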
TPT1 inh – inhibitors of Candida albicans tRNA 2'-phosphotransferase TPT1 | 300,000 tested, 0.81% active | recombinant caTPT1, FP RNA substrate dephosphorylation | inhibition, % at 5 µM;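 active = inhibition above the mean of all tested compounds plus 3 SD, set per screening campaign, cut at about 24% in these data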
PHOSPHO1 block – inhibitors of human PHOSPHO1 phosphatase; Q8TCT1; recombinant PHOSPHO1, absorbance phosphatase assay; inhibition, % at 13.3 µM; 290,000 tested, 1.1% active; AID 1565; in the data active = inhibition above about 60%
Target sequence (Q8TCT1 whole entry, looked up): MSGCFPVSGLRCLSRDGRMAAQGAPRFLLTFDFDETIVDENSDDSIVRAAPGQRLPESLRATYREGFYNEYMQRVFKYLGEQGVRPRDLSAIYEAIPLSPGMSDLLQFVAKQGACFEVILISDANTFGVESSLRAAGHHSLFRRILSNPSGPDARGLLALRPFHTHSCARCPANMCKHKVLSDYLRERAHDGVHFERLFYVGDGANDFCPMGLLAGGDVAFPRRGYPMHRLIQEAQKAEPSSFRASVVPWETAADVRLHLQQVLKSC
Of the large screens only hits and unclear results are named; the others gave an inactive call.

CCOC(=O)c1cc2c(ccn2C)n1CC(=O)N1CCN(c2ccc(F)cc2)CC1	none
CCC1(C)CC(CCN(Cc2ccco2)C(C)=O)(c2ccccc2)CCO1 (centres undefined)	none (no result: Rtt109 HAT inh)
CCn1c(C(=O)N2CCc3ccccc3C2)cc2oc3ccccc3c21	WT yeast gro inh 78.4, SKKanGAS inh inconclusive
Cc1ccc(-c2c(C#N)c(N)n(-c3ccc(C)cc3)c(=O)c2C#N)cc1	Platelet DG rel inconclusive
CCC(=O)NC(Nc1sc2c(c1C(=O)OC)CCC2)C(Cl)(Cl)Cl (centres undefined)	none
CC1(C)Cc2c(sc3ncn4c(=S)[nH]nc4c23)CO1	PHOSPHO1 block 68
Cc1cccc(C)c1NC(=O)CN1C(=O)S/C(=C\c2cccn2-c2cccc(C(=O)O)c2)C1=O	none
COc1ccc(Cc2nc3ccc(C(=O)NC4CCOC4)cc3o2)cc1 (centres undefined)	none (no result: WT yeast gro inh)
CC1CN(C(=O)COC(=O)c2ccc(C#N)cc2)CC(C)O1 (centres undefined)	none (no result: WT yeast gro inh)
Cc1ccc(NS(=O)(=O)c2ccc(C3CCCCC3)cc2)cc1	WT yeast gro inh 80, SKKanGAS inh 76
CCn1c(CSc2nc3ccccc3s2)nnc1SCC(=O)c1ccc(O)c(O)c1	PHOSPHO1 block 85.5
CCOC(=O)c1ccc(NC(=O)c2sc3nc4n(c(=O)c3c2C)CCC4)cc1	SKKanGAS inh 62 (no result: WT yeast gro inh)
CC(=O)Oc1ccc(-c2cccc(C(=O)NCC(=O)O)c2)cc1	none
C/C(=N\NC(=O)c1cccc(S(=O)(=O)N2CCOCC2)c1)c1ccc(C)cc1	none (no result: WT yeast gro inh, Platelet DG rel, SKKanGAS inh, TPT1 inh, PHOSPHO1 block)
CC(=O)Nc1ccc(NC(=O)C(NS(=O)(=O)c2cccc3nsnc23)C(C)C)cc1 (centres undefined)	none (no result: WT yeast gro inh)
O=S(=O)(Nc1nccs1)c1ccc(Nc2nnc(-c3ccccc3)c3ccccc23)cc1	SKKanGAS inh 103.2
COc1ccc(-c2noc(CN(C)C(=O)c3ccc4c(c3)OCO4)n2)cc1OC	none (no result: WT yeast gro inh)
COc1ccc(/C=C/c2cc(-c3ccc(C)cc3)o[n+]2C)cc1	WT yeast gro inh 58
CS(=O)(=O)c1ccc2nc(NC(=O)c3ccc(NS(=O)(=O)c4cccc([N+](=O)[O-])c4)cc3)sc2c1	SKKanGAS inh 61.8 (no result: WT yeast gro inh)
O=[N+]([O-])c1cccnc1NCCc1c[nH]c2ccccc12	none (no result: WT yeast gro inh)
NS(=O)(=O)c1ccc(N2N=C(c3ccc(Br)cc3)CC2c2ccc(F)cc2)cc1 (centres undefined)	WT yeast gro inh 92.1, SKKanGAS inh 71.6
CC1CSc2nc3sc4c(c3c(=O)n21)CCCC4 (centres undefined)	PHOSPHO1 block 67
CCN(CC(=O)Nc1ccccc1OC)C(=O)COc1ccc(C#N)cc1	none (no result: WT yeast gro inh, Platelet DG rel, SKKanGAS inh, TPT1 inh, PHOSPHO1 block)
COc1cc(/C=C2\SC(=O)N(Cc3ccc(Cl)cc3)C2=O)cc([N+](=O)[O-])c1O	none (no result: Platelet DG rel, SKKanGAS inh, TPT1 inh)
COC(=O)c1sc(N2C(=O)C(O)=C(C(=O)c3ccc(C)o3)C2c2ccco2)nc1C (centres undefined)	none (no result: WT yeast gro inh)
CSc1nnc(-c2ccccc2N=Cc2c(C)[nH]n(-c3ccc4ccccc4c3)c2=O)c(=O)[nH]1	none
Cc1nnc(N2CCC(C(=O)N3CCCCC3)CC2)c2nn(-c3ccc(Cl)cc3)c(C)c12	none (no result: WT yeast gro inh)
COc1cc(S(=O)(=O)N2CCOCC2)ccc1NC(=O)CSc1nnc(N)s1	PHOSPHO1 block 64.6
O=C1c2ccccc2C(=O)c2[nH]c(=O)[nH]c21	SKKanGAS inh 62 (no result: WT yeast gro inh)
COc1ccc(N2CCN(c3c(S(=O)(=O)c4ccccc4)cnc4ccc(OC)cc34)CC2)cc1	WT yeast gro inh 76
CC(C)c1ccc2oc(-c3cc(N)ccc3O)nc2c1	WT yeast gro inh 68
COC(=O)C1(C)NC(c2ccc(OC)cc2)C2C(=O)N(c3ccccc3)C(=O)C21 (centres undefined)	none (no result: WT yeast gro inh)
C=CCn1c(NCc2ccccc2)nc2ccccc21	none
C=CCNc1nc(C(=O)OCC(=O)NCc2cccc(Cl)c2)cs1	none (no result: WT yeast gro inh, Platelet DG rel, SKKanGAS inh, TPT1 inh, PHOSPHO1 block)
CCc1ccc2ncc(S(=O)(=O)c3ccc(C)c(C)c3)c(N3CCCC3)c2c1	WT yeast gro inh 72
CCCCn1c(O)c(N=NC(=O)c2ccccc2NS(=O)(=O)c2cccs2)c2ccccc21	SKKanGAS inh 71
CC(=O)c1c(O)c2ccccc2n(C)c1=O	none
COc1ccc(C2=Nc3cccc4cccc(c34)N2)cc1	WT yeast gro inh 66
COC(=O)CCS(=O)(=O)c1nc(-c2ccccc2)cc(C(F)(F)F)n1	Rtt109 HAT inh 68
CN(CC(=O)Nc1c(Cl)cccc1Cl)C(=O)CCC1CCCC1	none (no result: WT yeast gro inh)
CCCOc1ccc(C(=O)NNC(=S)NC(=O)c2ccccc2)cc1	SKKanGAS inh 107 (no result: WT yeast gro inh)
COC(=O)c1ccc(NC(=O)c2nc(S(=O)(=O)Cc3cccc(C)c3)ncc2Cl)cc1	SKKanGAS inh 104 (no result: WT yeast gro inh)
Cc1cccc(N2CCN(Cc3nc(-c4cccc(Cl)c4)oc3C)CC2)n1	WT yeast gro inh 62.1
COc1ccc(CCNC(=O)c2ccc(NC(=O)CC3SC(N4CCCCC4)=NC3=O)cc2)cc1 (centres undefined)	none (no result: WT yeast gro inh, Platelet DG rel, SKKanGAS inh, TPT1 inh, PHOSPHO1 block)
COc1cccc(CN2CC(C(=O)NCCOc3cccnc3)CCC2=O)c1 (centres undefined)	none (no result: WT yeast gro inh)
Cn1c(COc2cccc3cccnc23)nnc1SCC(=O)O	none
COc1ccc(CCN(C)C(=O)CCNS(=O)(=O)c2ccccc2C(F)(F)F)cc1OC	none (no result: WT yeast gro inh, Platelet DG rel, SKKanGAS inh, TPT1 inh, PHOSPHO1 block)
COc1cccc(CN2CCN(C(=S)NCc3ccc(Cl)cc3)CC2)c1	WT yeast gro inh 66.8
Cc1ccccc1Nc1c(-c2ccccn2)nc2c(C)cccn12	SKKanGAS inh 81
C[C@]12CC[C@@H]3c4ccc(O)cc4CC[C@H]3[C@@H]1CCC2=O	none
COc1ccccc1N1CCN(CC(=O)Nc2ccc(Cl)c(C(F)(F)F)c2)CC1	WT yeast gro inh 58.0
COCCN(CCOC)S(=O)(=O)c1ccc(C(=O)Nc2nnc(COC)o2)cc1	none
O=C(NNC(=S)NC(=O)c1ccccc1)c1ccc(O)cc1	SKKanGAS inh 74 (no result: WT yeast gro inh)
Cc1nc(NC(=O)CC(C)C)sc1-c1csc(Nc2ccc(Cl)cc2Cl)n1	none
CCOC(=O)N1CCN(C(=O)C2CCC(=O)N(CCCc3ccccc3)C2)CC1 (centres undefined)	PHOSPHO1 block 61 (no result: WT yeast gro inh, TPT1 inh)
N#C/C(=N/Nc1ccc(OC(F)(F)F)cc1)C(N)=S	SKKanGAS inh 114.9 (no result: WT yeast gro inh)
CN(Cc1ccc(N(C)C)cc1)C(=O)c1cc2ccccc2o1	SKKanGAS inh 60 (no result: WT yeast gro inh)
COC(=O)c1c(NC(NC(=O)C(C)(C)C)C(Cl)(Cl)Cl)sc2c1CCC2 (centres undefined)	WT yeast gro inh 71.4, SKKanGAS inh 59.2
O=C(NC1CCC(Oc2ccc(C(=O)O)cc2)CC1)NC12CC3CC(CC(C3)C1)C2 (centres undefined)	none (no result: WT yeast gro inh, Platelet DG rel, SKKanGAS inh, TPT1 inh, PHOSPHO1 block)
CCOc1ccc(C(=O)Nc2ccc(NC(=O)c3ccccc3)c(C)c2)cc1[N+](=O)[O-]	none (no result: WT yeast gro inh, TPT1 inh)
CS(=O)(=O)c1ccc2nc(NC(=O)c3ccccc3)sc2c1	none (no result: WT yeast gro inh)
Cc1ccc(-c2nn(-c3ccccc3)cc2/C=N/n2c(-c3cccs3)n[nH]c2=S)cc1	SKKanGAS inh 55.0 (no result: WT yeast gro inh, Rtt109 HAT inh)
NC(=O)c1ncn([C@@H]2O[C@H](CNCc3ccc(OCC(=O)Nc4ccccn4)cc3)[C@@H](O)[C@H]2O)n1	none (no result: WT yeast gro inh, Platelet DG rel, SKKanGAS inh, TPT1 inh, PHOSPHO1 block)
Cc1cc(Cl)ccc1C(=O)C1CCCN(C(=O)c2cnn(C(C)C)c2)C1 (centres undefined)	none (no result: WT yeast gro inh)
O=C(N/N=C/c1cc([N+](=O)[O-])ccc1O)C(O)(c1ccccc1)c1ccccc1	SKKanGAS inh 50.6 (no result: WT yeast gro inh)
CCOc1ncccc1C(=O)OCc1csc(CC(=O)Nc2ccccc2C)n1	none (no result: WT yeast gro inh, Platelet DG rel, SKKanGAS inh, TPT1 inh, PHOSPHO1 block)
N=c1n(CCN2CCCCC2)c2ccccc2n1CC(O)c1cccc(Br)c1 (centres undefined)	none
